# Assay results reported in PubChem BioAssay.
# “And” between values parts separate entries of the source, which are not always exact repeats. Equal entries are not always repeated. The source made the active and inactive calls. The rule behind the calls is not given here.
# Assays:
# [1] = liver-stage malaria parasite load reduction – cell-based, known kinase inhibitor set, luminescence, hepatoma host viability (AID 624392); conditions: Plasmodium liver stage in hepatoma cells, luciferase luminescence, concentration not given here; liver cell % of control: measured here: host liver cell viability; parasite % of control: stronger effect = lower value;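 note: infected cells incubated roughly two days before readout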
# [2] = altered dexamethasone sensitivity, NF-kB reporter, cell-based, luciferase, IL-1B stimulus (AID 624486); conditions: IL-1B + dexamethasone, luminescence; percent of negative control (+Dex): actives lie on both sides, concentration not given here; z-score: measured here: IL-1B alone, no Dex;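 for percent of negative control (+Dex): 100% = mean signal of vehicle control wells on the plate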
# [3] = target: Cellular tumor antigen p53 (Homo sapiens) (UniProt P04637); assay: GFP-p53 level modulators in HPV16+ cells – imaging, known kinase inhibitor set, EGFP/DsRed ratio (AID 1053116); conditions: GFP-p53 stability, stronger effect = higher value; EGFP object count: measured here: GFP-p53 positive objects count;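 note: cells exposed to compounds for 24 h at 37 °C before reading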
# [4] = inducers of IRF3 signaling, differentiated THP-1 – cell-based, PMA-stimulated THP-1, luminescence (AID 1053176); conditions: PMA-differentiated THP-1, IRF3 reporter luminescence; stronger effect = higher value
# Chain of Cellular tumor antigen p53 (Homo sapiens) (P04637 whole entry, looked up): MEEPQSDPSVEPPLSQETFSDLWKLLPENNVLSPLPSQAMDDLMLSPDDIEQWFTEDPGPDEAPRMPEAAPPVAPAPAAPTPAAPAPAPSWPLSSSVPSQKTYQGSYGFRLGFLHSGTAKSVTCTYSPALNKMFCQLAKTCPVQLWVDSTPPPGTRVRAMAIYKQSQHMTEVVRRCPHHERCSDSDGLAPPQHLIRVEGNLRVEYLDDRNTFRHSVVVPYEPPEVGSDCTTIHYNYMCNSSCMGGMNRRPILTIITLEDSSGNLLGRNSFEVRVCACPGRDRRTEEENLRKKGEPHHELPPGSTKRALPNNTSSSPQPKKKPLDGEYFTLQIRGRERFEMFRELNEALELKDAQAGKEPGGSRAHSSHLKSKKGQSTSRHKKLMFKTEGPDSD
Structure (SMILES),liver cell % of control [1],parasite % of control [1],percent of negative control (+Dex) [2],z-score [2],EGFP object count [3],EGFP/DsRed ratio [3],fraction signal [4]
Cn1cc(C2=C(c3cn(CCCCC(=N)N)c4ccccc34)C(=O)NC2=O)c2ccccc21,133%,22.6% (inactive),98% (inactive),0.29,10.5,0.2 (inactive),0.0055 (inactive)
O=C1OC(=O)C(c2c[nH]c3ccccc23)=C1c1c[nH]c2ccccc12,99.6%,48.8% (inactive),95% (inactive),1,3.5,0.0625 (inactive),-0.018 (inactive)
Cc1ccc(C)c(C2=C(c3cn(C)c4ccccc34)C(=O)NC2=O)c1,166%,33% (inactive),102% (inactive),-1.65,33.5,0.361 (inactive),0.0035 (inactive)
OCCn1c(-c2ccncc2)c(-c2ccc(F)cc2)c2ncccc21,114%,46% (inactive),99.5% (inactive),0.305,5.5,0.119 (inactive),-0.0135 (inactive)
Cn1cc(C2=C(c3cn(CCCCCO)c4ccccc34)C(=O)NC2=O)c2ccccc21,97.8%,31.3% (inactive),101% (inactive),-1.23,18.5,0.347 (inactive),-0.0115 (inactive)
Cc1c(C2=C(c3cn(C)c4ccccc34)C(=O)NC2=O)c2ccccc2n1C,103%,53.6% (inactive),102% (inactive),-0.055,9,0.392 (inactive),0.0015 (inactive)
N#CCn1c(=O)c(Oc2ccc(F)cc2F)cc2cnc(NC3CCOCC3)nc21,96.2%,58.4% (inactive),97% (inactive),-0.11,2.5,0.064 (inactive),-0.007 (inactive)
Cn1cc(C2=C(c3c(S(C)=O)n(C)c4ccccc34)C(=O)NC2=O)c2ccccc21 (configuration not stated),123%,78.6% (inactive),97.5% (inactive),0.295,5,0.591 (inactive),-0.003 (inactive)
Cn1cc(C2=C(c3ccc(N)cc3)C(=O)NC2=O)c2ccccc21,135%,32.1% (inactive),100% (inactive),-0.99,28.5,0.493 (inactive),-0.005 (inactive)
O=[N+]([O-])c1ccc2c(c1)C(c1ccccc1Cl)=Nc1cn[nH]c1N2,101%,21.4% (inactive),109% (inactive),-0.52,12,0.495 (inactive),-0.005 (inactive)
CC(=O)Nc1ccc2c(C3=C(c4cn(C)c5ccccc45)C(=O)NC3=O)cn(C)c2c1,83.1%,16.4% (inactive),114% (inactive),-1.25,61.5,0.596 (active),-0.009 (inactive)
O=C1NC(=NC(CO)Cc2ccccc2)SC1=Cc1ccc2ncccc2c1 (configuration not stated),107% and 106%,258% (inactive) and 60% (inactive),91.5% (inactive) and 102% (inactive),-0.515 and 0.03,6.5 and 4,0.117 (inactive) and 0.195 (inactive),-0.0075 (inactive) and -0.0115 (inactive)
COc1ccc2c(C3=C(c4cn(C)c5ccccc45)C(=O)NC3=O)cn(C)c2c1,79.3%,31.4% (inactive),113% (inactive),-1.48,66,0.456 (inactive),-0.007 (inactive)
Cn1cc(C2=C(c3cn(C)c4ncccc34)C(=O)NC2=O)c2ccccc21,95.3%,38.8% (inactive),100% (inactive),-0.87,20,0.579 (inactive),-0.009 (inactive)
Cn1cc(C2=C(c3cn(C)c4ccc(N)cc34)C(=O)NC2=O)c2ccccc21,95.1%,36.7% (inactive),98% (inactive),0.385,11,0.25 (inactive),-0.0115 (inactive)
Cn1c(=O)c(Oc2ccc(F)cc2F)cc2cnc(NC3CCC(O)CC3)nc21 (configuration not stated),112%,60.3% (inactive),85% (inactive),-0.62,5,0.154 (inactive),-0.0095 (inactive)
N=C1N=C(N)C(=Cc2ccc3ncccc3c2)S1,121%,61.8% (inactive),98.5% (inactive),1.46,3.5,0.171 (inactive),0.006 (inactive)
CS(=O)(=O)CCc1cccc(C(=O)c2cnn(-c3ccc(F)cc3)c2N)c1,95.7%,45.3% (inactive),102% (inactive),1.1,1.5,0.152 (inactive),-0.0075 (inactive)
CS(=O)(=O)CCCn1c(=O)c(Oc2ccc(F)cc2F)cc2cnc(NC3CCOCC3)nc21,98.7%,51.4% (inactive),101% (inactive),0.05,1,0.0135 (inactive),-0.009 (inactive)
Cn1cc(C2=C(c3ccccc3)C(=O)NC2=O)c2ccccc21,104%,41% (inactive),96% (inactive),-0.33,9.5,0.26 (inactive),-0.001 (inactive)
Nc1c(C(=O)c2cccc(-c3cccnc3)c2)cnn1-c1ccc(F)cc1F,175%,28.3% (inactive),110% (inactive),0.74,4.5,0.0328 (inactive),0.0015 (inactive)
